Screening data from PubChem.
pPAFAH FP inh: pPAFAH enzyme inhibitors, primary screen, biochemical, fluorescence polarization, human; AID 463082, 2010; 1.5% of 330,000 active; inhibition, % at 3.39 µM; Platelet-activating factor acetylhydrolase (Homo sapiens), Q13093; recombinant pPAFAH, FP-rhodamine probe fluorescence polarization;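 active = inhibition above the mean inhibition across the screen plus 3 SD, cut at about 25% in these data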;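 note: inhibitors block binding of the rhodamine activity-based probe so polarization drops; 0% = enzyme with DMSO and 100% = wells lacking pPAFAH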
PAD4 inh: human PAD4 inhibitors, primary screen, biochemical, fluorescence polarization, 1536-well format; Protein-arginine deiminase type-4 (Homo sapiens), Q9UM07; recombinant PAD4, RCA probe fluorescence polarization; inhibition, % at 6.36 µM; 0.41% of 330,000 active; AID 485272, 2010;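 active = percent inhibition above a cutoff equal to the mean of all tested compounds plus 3 SD, cut at about 15% in these data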;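 note: 0% = PAD4 with RCA probe and DMSO and 100% = probe without PAD4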
PME-1 inh: PME-1 inhibitors via competitive probe labeling, primary screen, biochemical, fluorescence polarization, FP-Rh probe, HTS | inhibition, % at 5.9 µM | Protein phosphatase methylesterase 1 (Homo sapiens), Q9Y570 | AID 2130, 2009 | recombinant PME-1 | 0.53% of 320,000 active;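 active = inhibition above the campaign mean of all compounds plus 3 SD, cut at about 26% in these data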;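 note: competitive labeling of PME-1 active site by serine hydrolase directed probe; 0% = PME-1 with DMSO and 100% = wells lacking PME-1 enzyme; inhibitors block probe labeling so polarization falls and inhibition rises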
Target sequence (Q9Y570 whole entry, looked up): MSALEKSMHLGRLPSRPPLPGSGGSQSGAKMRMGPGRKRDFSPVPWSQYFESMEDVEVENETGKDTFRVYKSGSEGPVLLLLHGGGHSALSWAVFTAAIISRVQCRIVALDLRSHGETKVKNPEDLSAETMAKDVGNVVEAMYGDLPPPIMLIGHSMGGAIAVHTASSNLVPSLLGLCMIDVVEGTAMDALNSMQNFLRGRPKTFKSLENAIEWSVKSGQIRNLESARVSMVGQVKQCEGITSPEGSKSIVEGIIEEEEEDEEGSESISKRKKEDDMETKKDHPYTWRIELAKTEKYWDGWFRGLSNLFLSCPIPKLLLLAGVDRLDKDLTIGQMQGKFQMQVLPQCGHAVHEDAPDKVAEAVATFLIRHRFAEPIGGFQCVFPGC
GSTO1 counter: inhibitors of recombinant GSTO1, primary screen, counter-screen for RBBP9 inhibitor project, biochemical, fluorescence polarization; Glutathione S-transferase omega-1 (Homo sapiens), P78417; activity-based probe fluorescence polarization; inhibition, % at 5.96 µM; 1.1% of 300,000 active;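 active = inhibition above the campaign mean inhibition plus 3 SD, cut at about 35% in these data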;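 note: 0% = GSTO1-1 with DMSO and 100% = wells lacking GSTO1-1 enzyme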
Fam108B counter: mouse Fam108B serine hydrolase inhibitors, primary screen, counter-screen for RBBP9 inhibitor project, biochemical, fluorescence polarization; recombinant Fam108B, FP-Rh probe fluorescence polarization; inhibition, % at 9.51 µM; 0.33% of 300,000 active; AID 1947, 2009;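 active = inhibition above the screen mean inhibition plus 3 SD, computed separately per campaign, cut at about 18% in these data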;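 note: inhibitors lower polarization as less probe binds the enzyme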
PAD4 confirm: human PAD4 inhibitors, confirmation, biochemical, fluorescence polarization; AID 488796, 2010; 28% of 1,200 active; shares compounds with PAD4 inh; recombinant PAD4, RCA probe fluorescence polarization; inhibition, % at 6.36 µM;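 active = mean inhibition across replicates above the hit cutoff set by the earlier primary screen, cut at about 15% in these data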;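 note: inhibitors block active-site labeling by the probe so polarization falls; 0% = PAD4 with probe and DMSO and 100% = probe without PAD4 enzyme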
* = called active by the depositor; · = no result shown. Most compounds without a hit are left out; they make up all but 2.3% or so of the library.

SMILES	pPAFAH FP inh	PAD4 inh	PME-1 inh	GSTO1 counter	Fam108B counter	PAD4 confirm
CCOC(=O)Cc1nnc(NC(=O)CSc2nnc3c(n2)[nH]c2ccccc23)s1	4	22*	-18	11	-8	5
Cc1cc(C)c(S(=O)(=O)N2CCOC2CNC(=O)C(=O)NCCN(C)C)c(C)c1 (stereo unspecified)	0	-1	3	7	6	·
Cc1ccc2c(c1)sc(-c1ccc(N(C)C)cc1)[n+]2C	0	19*	6	3	6	-2
Cc1cc(N(C)NC(=S)Nc2ccccc2)nc(C)n1	-2	52*	6	0	1	11
CCOC(=O)c1c(C)[nH]c(C2=NNC(=NC3CC3)SC2)c1C	6	17*	0	11	4	12
Cc1ccsc1C(=O)N1CCCC(C(=O)c2cc(F)ccc2F)C1 (stereo unspecified)	-8	-7	14	6	-8	·
CS(=O)(=O)NCc1nnc(SCC(=O)NC2CCCCC2)n1-c1ccc(F)cc1	1	2	0	-2	0	·
COc1ccc(CCNC(=O)COC(=O)c2ccc(C)s2)cc1OC	-1	0	-4	·	·	·
Cc1nc(NCCC(C)C)c2nnn(Cc3ccccc3)c2n1	10	1	-1	4	4	·
CCCCCC#CCN1CCN(C23CC4CC(CC(C4)C2)C3)CC1	2	-1	-2	·	·	·
CC[C@]12c3[nH]c4cc(CCC(=O)N(C)C)ccc4c3CCN1C(=O)[C@@H](CC(=O)NCC13CC4CC(CC(C4)C1)C3)C[C@@H]2C(=O)N1CCN(C(=O)c2ccco2)CC1	11	3	·	·	·	·
Clc1ccc(-c2ccc(C=Nc3ccc(N4CCOCC4)cc3)o2)cc1	8	31*	8	30	5	6
C=CCOc1ccc(C2OC34CCCCC3C(C#N)(C#N)C2(C#N)C(=N)O4)cc1 (stereo unspecified)	10	15*	10	16	9	2
COc1ccc(CCN2CC(C(=O)NCc3nc(C)c(C)s3)CCC2=O)cc1 (stereo unspecified)	0	3	3	-1	2	·
N#C/C(=N\Nc1ccccc1Cl)C(=O)c1ccccc1	12	-2	-1	-5	2	·
Cc1ccc(NC(=O)CSc2nnc(-c3ccoc3C)n2CCCN(C)C)cc1Cl	-4	0	-2	-3	0	·
CC1=NN(c2ccccc2)C(=O)/C1=C/c1cccs1	7	35*	0	55*	-2	1
CCN(CC)S(=O)(=O)c1ccc(Cl)c(C(=O)Nc2cc(C)nn2-c2ccccc2C(F)(F)F)c1	0	18*	4	7	-3	-3
Oc1oc(-c2cccc3ccccc23)nc1/C=N/c1nccs1	7	-1	-6	-5	-3	·
Oc1ccc2ccccc2c1/C=N/n1cnnc1	7	-2	-4	6	0	·
Cc1cccc2c1N(C(=O)c1ccco1)C(C)(C)c1ssc(=S)c1-2	6	15*	5	-5	1	15
CCOc1ccc2nc(NC(=O)c3ccco3)sc2c1	-5	17*	-12	2	0	13
CCOc1ccc(N2C(=O)CC(Sc3ccccc3C(=O)O)C2=O)c([N+](=O)[O-])c1 (stereo unspecified)	5	26*	7	14	5	13
O=C(Nc1ccccc1)C(=O)Nc1cccnc1	10	18*	-3	-11	2	5
Cc1sc2ncnc(Sc3nnnn3-c3ccccc3)c2c1C	0	28*	-6	-6	-3	17*
SMILES	pPAFAH FP inh	PAD4 inh	PME-1 inh	GSTO1 counter	Fam108B counter	PAD4 confirm
O=C(CCOc1ccccc1)NNC(=O)c1ccccc1	1	5	·	·	·	·
COc1ccc(N2CCN(C(=O)CCc3nnc4ccc(N5CCCC5)nn34)CC2)cc1	4	-1	-8	2	-3	·
Nc1c2c(nc3ccccc13)CCCC2	-8	-6	-7	-2	-2	·
O=C1O/C(=C/c2ccccc2)c2ccccc21	-2	-5	-7	4	1	·
COc1ccc(-c2nc3scc(-c4ccc(OC)c(OC)c4)c3c(=O)o2)cc1	1	9	20	0	-1	·
COc1cccc(CNC(=O)CCC2CCCN(C(=O)Cc3ccccc3F)C2)c1 (stereo unspecified)	0	-7	2	6	-6	·
CCCC1C2CN(C(C)C)CC=C2C(C#N)=C(N)C1(C#N)C#N (stereo unspecified)	12	25*	5	-3	1	12
CNc1ccccc(-c2ccc3ccccc3n2)c1=O	16	20*	0	23	13	7
c1ccc(CCn2c3ccccc3c3nnc(SCc4ccc5nonc5c4)nc32)cc1	-1	50*	-11	-2	-5	2
CCCCC[n+]1ccn(-c2nc3ccccc3nc2[N-]S(=O)(=O)c2ccc(C)cc2)c1	6	6	1	5	-1	·
CCOc1nc(Nc2ccc(OC)cc2OC)nc(OCC)n1	2	190*	4	-4	-2	10
CCc1ccc2c(c1)C1(SC(NC(C)=O)=NN1C(C)=O)C(=O)N2CC (stereo unspecified)	5	-2	8	-1	5	·
Cc1noc(C)c1S(=O)(=O)NCc1ccc2c(c1)OCO2	2	25*	-1	5	4	0
CCCCn1[nH]c(-c2ccccc2)cc1=O	4	45*	-12	57*	2	-5
Cc1ccc(/C=N/Nc2nncn2N)cc1	6	46*	5	16	3	1
Cc1csc(CNC(=O)C2CCC(=O)N(CCc3cccc(F)c3)C2)n1 (stereo unspecified)	1	-4	2	4	0	·
CCN(C(=O)CSc1nnc(SC(C)C)s1)C1CCS(=O)(=O)C1 (stereo unspecified)	-1	-2	-2	·	·	·
COc1ccc(-c2c/c(=N\c3nc(-c4ccccc4)c(C)s3)c3ccccc3o2)cc1O	14	33*	31*	-14	15	17*
CC(C)(C)OC(=O)C[C@H]1C/C=C\C[C@H](CC(=O)N[C@H](CO)Cc2ccccc2)C(=O)N2CCC[C@@H]2COC1=O	-6	-1	·	·	·	·
